Bioassay records (PubChem BioAssay)
Sampled rows, rich in hits. Any-hit rate of the full collection: about 12%.
G9a block – qHTS Assay for Inhibitors of Histone Lysine Methyltransferase G9a. AID 504332, 2011. G9a H3K9 monomethylation, AlphaScreen, 2 h. Histone-lysine N-methyltransferase EHMT2 (Homo sapiens), Q96KQ7. 350,000 compounds, 8.8% hits. Potency, µM (titrated, usually from 102 µM), for the others: top-dose activity, negative = inhibition, most hits filed as inhibitors; also: % is scaled to controls: 0 for no effect and ±100 for the full control effect; nearly all actives have a fitted effect of over 75% in size
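Readings reflect AlphaScreen signal from monomethyl-H3K9 antibody detection. HMT at 20 nM; substrate b-H3K9 500 nM; cofactor SAM 20 uM; 2 h RT reaction; compounds tested as titrations in qHTS with 15 min preincubation.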
BAZ2B block – qHTS Assay for Inhibitors of BAZ2B. Bromodomain adjacent to zinc finger domain protein 2B (Homo sapiens), Q9UIF8. AlphaScreen BAZ2B-H3K14Ac peptide displacement. Potency, µM (doses to about 114 µM), inactives show at the top dose activity change, negative = inhibition, most hits filed as inhibitors. 360,000 compounds, 4.4% hits; also: % is scaled to controls: 0 for no effect and ±100 for the full control effect; nearly all actives have a fitted effect of over 60% in size
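In this displacement format the biotinylated H3(5-23) peptide acetylated at Lys14 serves as ligand at 50 nM, with BAZ2B at 50 nM in PBS pH 7.4 containing 0.01% Tween-20. Donor and acceptor beads are 10 ug/mL final.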
JMJD2A Tudor – qHTS Assay for Inhibitors of JMJD2A-Tudor Domain; Lysine-specific demethylase 4A (Homo sapiens), O75164; AlphaScreen JMJD2A-Tudor / H3K4me3 peptide binding; Potency, µM (series often up to 114 µM), for inactives: at the highest dose activity change, negative = inhibition, hits mostly inhibitors; 390,000 compounds, 4.4% hits; also: % is scaled to controls: 0 for no effect and ±100 for the full control effect; nearly all actives have a fitted effect of over 50% in size
Sfp PPTase inh – qHTS Assay for Inhibitors of Bacillus subtilis Sfp phosphopantetheinyl transferase (PPTase); 4'-phosphopantetheinyl transferase ffp (Bacillus subtilis), Q9F4F7; Biochemical Sfp PPTase activity, qHTS; Potency, µM, without a hit: largest response in the series, negative = inhibition, hits mostly inhibitors; 310,000 compounds, 3.5% hits;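 also: the enzyme is Sfp with the accession as filed and its product quenches rhodamine fluorescence; 0% = enzyme reaction without inhibitor and -100% = no enzyme wells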
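Fluorescence-quenching assay with 15 nM Sfp, 5 uM rhodamine-CoA and 12.5 uM BHQ-2-labelled ybbR peptide in pH 7.6 Hepes/MgCl2 buffer. Enzyme was pre-incubated with compound for 15 min at room temperature. Rate was taken from the 30-min fluorescence change (525/598 nm).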
HP1b binding inh – HTS for Inhibitors of HP1-beta Chromodomain Interactions with Methylated Histone Tails. Potency, µM (series often up to 114 µM), inactives show top-dose activity change, negative = inhibition, usual class: inhibitors. 390,000 compounds, 0.56% hits. Chromobox protein homolog 1 (Homo sapiens), P83916. AlphaScreen HP1-beta / biotin-H3K9me3 peptide binding; also: nearly all actives have a fitted effect of over 70% in size
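HP1-beta protein (50 nM final) preincubated 30 min at room temperature with biotinylated H3(1-18)K9me3 peptide (50 nM) in PBS pH 7.4, 0.01% Tween-20, then compound added for 30 min. AlphaScreen streptavidin donor/nickel chelate acceptor beads (10 ug/mL final), 30 min dark, luminescence read.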
L3MBTL1 inh – qHTS Assay for the Inhibitors of L3MBTL1. Lethal(3)malignant brain tumor-like protein 1 (Homo sapiens), Q9Y468. AlphaScreen L3MBTL1–H3K9me1 peptide binding. Potency, µM (doses to about 57.1 µM), without a hit: at the highest dose activity, negative = inhibition, most hits filed as inhibitors. 230,000 compounds, 0.66% hits. AID 485360, 2010; also: % is scaled to controls: 0 for no effect and ±100 for the full control effect; nearly all actives have a fitted effect of over 60% in size
Target sequence (Q9Y468 whole entry, looked up): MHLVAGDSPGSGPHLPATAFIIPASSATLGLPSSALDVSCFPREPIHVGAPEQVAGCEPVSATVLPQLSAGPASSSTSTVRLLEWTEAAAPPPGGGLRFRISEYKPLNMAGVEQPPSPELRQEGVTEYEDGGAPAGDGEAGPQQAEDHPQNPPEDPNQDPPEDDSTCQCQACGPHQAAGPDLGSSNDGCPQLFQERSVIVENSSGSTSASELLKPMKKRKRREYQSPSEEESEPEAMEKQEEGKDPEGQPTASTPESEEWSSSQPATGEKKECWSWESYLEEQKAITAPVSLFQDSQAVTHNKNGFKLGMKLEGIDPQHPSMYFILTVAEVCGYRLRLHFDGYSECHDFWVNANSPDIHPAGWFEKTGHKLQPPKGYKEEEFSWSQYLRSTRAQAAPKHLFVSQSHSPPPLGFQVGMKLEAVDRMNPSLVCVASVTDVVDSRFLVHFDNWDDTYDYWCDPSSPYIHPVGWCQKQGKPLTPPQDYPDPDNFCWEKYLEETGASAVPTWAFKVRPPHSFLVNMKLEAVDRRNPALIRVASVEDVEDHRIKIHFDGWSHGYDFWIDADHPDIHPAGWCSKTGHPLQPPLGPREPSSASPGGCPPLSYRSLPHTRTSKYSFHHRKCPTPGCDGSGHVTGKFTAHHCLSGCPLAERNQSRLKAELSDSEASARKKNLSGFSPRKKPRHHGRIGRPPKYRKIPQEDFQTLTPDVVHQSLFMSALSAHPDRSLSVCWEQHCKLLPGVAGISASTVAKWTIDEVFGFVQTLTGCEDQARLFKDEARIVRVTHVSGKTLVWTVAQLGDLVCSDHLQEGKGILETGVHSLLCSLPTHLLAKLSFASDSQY
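Displacement of a biotinylated histone H3(1-15) peptide monomethylated at Lys9 (75 nM) from L3MBTL1 (50 nM) was measured by AlphaScreen after a 30 min room-temperature compound incubation; cefsulodin titration served as intraplate control.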
Active calls of the source: *; u = inconclusive; x = not tested or not shown; [ ] = remark or other dose. Calls follow the shape of the dose curve; as a rule, active = well fitted curve in the direction sought with a large enough effect; inconclusive = small, poorly fitted or top-dose-only effect, or another doubt; inactive = no such curve, though single readings can be large; an effect the other way counts as inactive or inconclusive. Potency is read from the fitted curve at half-maximal effect.

SMILES	G9a block	BAZ2B block	JMJD2A Tudor	Sfp PPTase inh	HP1b binding inh	L3MBTL1 inh
Cc1nc(CCNC(=O)CC2C(=O)NCCN2Cc2ccccc2)sc1C (configuration not stated)	x	-10%	-8%	-14%	34%	x
COc1ccc(-c2csc(NC(=O)CN3C(=O)C4CCCCC4C3=O)n2)cc1OC (configuration not stated)	-11%	u	-35%	1%	-9%	x
CN(C)CCNC(=O)c1ccc(-n2c(-c3ccccc3)cc3c2CCCC3)cc1	-28%[59 µM]	u	-30%	x	12%	x
CCC(C)(C)n1nnnc1C(c1ccc(OC)c(OC)c1)N1CCN(c2ccccc2)CC1 (configuration not stated)	-4%[12.7 µM]	-11%	-19%	-19%	5%	-2%[11.4 µM]
Cc1ccc(S(=O)(=O)c2nnn3c2nc(NCc2ccc4c(c2)OCO4)c2sccc23)cc1C	u	u	-17%	x	18%	x
Cc1cccc(NC(=O)c2ccc(-c3ccccc3[N+](=O)[O-])o2)c1	-4%[0.501 µM]	u	u	50µM*	-6%	-20%
O=C(COc1cc(F)ccc1[N+](=O)[O-])Nc1ccc(N2CCOCC2)cc1	-45%	5%	-1%	-12%	14%	x
COC(=O)C1(Cc2ccc(O)c(CC3OC3(C)C)c2)OC(=O)C(O)=C1c1ccc(O)cc1 (configuration not stated)	u	-35%	-33%	79µM*	1%	x
O=C(COC(=O)C1Cc2ccccc2CN1C(=O)c1ccccc1)Nc1ccc(SC(F)F)cc1 (configuration not stated)	79µM*	-12%	-32%	15%	u	-5%
Nc1nc2sc3c(c2cc1C(=O)N1CCOCC1)CCCC3	u	-39%	14µM*	-16%	6%	8%
Cc1cccc2nc(CSC(=N)N)c(Br)n12	8.9µM*	-31%	-1%	-9%	36%	9%
C/C(=N\NC1=NCCN1)c1ccc(Cl)cc1	-1%	-3%	-15%	-1%	-1%	-6%
O=C(CSc1nc(=O)[nH]c2c1CCC2)NCc1ccc(F)cc1	1%[59 µM]	1%	3%	x	41%	x
O=c1c(-c2ccc(Cl)cc2)c(C(F)(F)F)oc2c(CN3CCCCC3)c(O)ccc12	-25%[59 µM]	-17%	-9%	x	43%	x
CC(=O)c1cccc(NS(=O)(=O)c2cc3c(cc2C)n(C)c(=O)c(=O)n3C)c1	-1%[59 µM]	1%	-4%	x	33%	x
CCC(=O)NC1=C(Nc2ccc(N)cc2)C(=O)c2ccccc2C1=O	50µM*	u	-23%	-1%	u	x
O=[N+]([O-])c1ccc(-c2csc3[n+]2CCS3)cc1	35µM*	1%	-14%	11µM*	17%	x
Nc1c(C(=O)O)sc2nc(-c3ccc(F)cc3)cc(-c3ccccc3)c12	u	-16%	-23%	50µM*	59%	x
Cc1ccc2nc(-c3cc(NC(=O)/C=C/c4ccccc4)ccc3Cl)oc2c1	u	0%	-17%	x	1%	x
COc1ccc(S(=O)(=O)NCC(c2ccco2)N2CCN(c3ccc(F)cc3)CC2)cc1C (configuration not stated)	u	-16%	u	x	15%	x
COCCN(CCOC)c1nc(C)nc2c1nc(-c1ccccc1)n2CC1CCN(C)CC1	x	x	x	23%	x	x
O=S(=O)(O)c1ccc2c(N=Nc3ccc(S(=O)(=O)O)c4ccccc34)c(O)c(S(=O)(=O)O)cc2c1	28µM*	x	x	-23%	x	x
FC(F)(F)c1cccc(N2CCN(Cc3ccoc3)CC2)c1	u	50µM*	3.5µM*	u	u	-6%
Cc1ccc(S(=O)(=O)N2CCC(C(=O)NC3CCCC3)CC2)cc1Cl	-7%[59 µM]	1%	100µM*	24%	18%	x
COc1cc(C2Oc3cc(C4Oc5cc(O)cc(O)c5C(=O)C4O)ccc3OC2CO)ccc1O (configuration not stated)	50µM*	-31%	-14%	-2%	19%	-7%
SMILES	G9a block	BAZ2B block	JMJD2A Tudor	Sfp PPTase inh	HP1b binding inh	L3MBTL1 inh
CC(=O)Nc1ccc(N(C(=O)Cn2nnc3ccccc32)C(C(=O)NCc2ccccc2)c2ccc(C)cc2)cc1 (configuration not stated)	-3%[59 µM]	-7%	-14%	x	17%	x
CCCCC(=O)NC(c1ccc(Cl)cc1Cl)c1ccc2cccnc2c1O (configuration not stated)	x	u	u	16%	28%	2%
CC(N)=O	0.79µM*	x	x	x	x	x
COCCN(C(=O)C1CCC1)c1nnc(-c2cccnc2)s1	1%[59 µM]	-20%	-6%	5%	55%	x
CCCCOC(=O)c1ccc(OC(=O)c2sc3ncn(Cc4cccc(F)c4)c(=O)c3c2C)cc1	-3%[59 µM]	11%	8%	x	4%	x
CC(C)CCn1c(SCc2cccc(F)c2)nc2ccsc2c1=O	49%[59 µM]	115%	63%	x	97%	x
Oc1cc2c(c(Cl)c1O)CCNC[C@H]2c1ccccc1	x	x	x	79µM*	x	x
Cn1c(SCc2cccc([N+](=O)[O-])c2)nc2c(c1=O)SCC2	u	71µM*	56µM*	-2%	-15%	-25%
CCOC(=O)C1CCCN(c2c(NCCCN(C)c3ccccc3)c(=O)c2=O)C1 (configuration not stated)	56µM*	0%	-13%	-1%	34%	x
CCOc1ccc(CN2CCc3nc(N4CCN(c5ncccn5)CC4)ncc3C2)cc1OC	6%[12.7 µM]	-34%	u	x	3%	x
Cc1ccc(C)c2[nH]c(=O)c(CN(Cc3nnnn3C3CCCCC3)CC3CCCO3)cc12 (configuration not stated)	u	-4%	-30%	79µM*	29%	26%
CCOC(=O)c1cccc(NC(=O)CC(c2cc(OC)c(OC)c(OC)c2)N2Cc3ccccc3C2=O)c1 (configuration not stated)	-8%[59 µM]	-11%	-31%	x	-1%	x
CC(=O)c1csc(-c2cccc(-c3nc4ccc(Cl)cn4c3NC3CCCCC3)c2)c1	2%[2.33 µM]	56µM*	u	x	-7%	1%
CCc1ccc(C(=O)NNc2cc(Cl)cc(Cl)c2)cc1	x	-4%	-16%	5%	20%	12%
COc1cccc(CNCC2CCCO2)c1 (configuration not stated)	3%[0.501 µM]	12%	6%	11%	40%	9%[2.29 µM]
COc1ccc(CCNC(=O)c2ccc(-c3ccc([N+](=O)[O-])cc3Cl)o2)cc1	35µM*	-34%	u	50µM*	-12%	-17%
Cc1ccc2nc(-c3ccc(NC(=O)COC(=O)c4ccc(=O)[nH]c4)cc3)sc2c1	-15%[59 µM]	-1%	45µM*	-8%	-17%	2%
CCN(C(=O)c1cc2c(=O)oc3ccccc3c2s1)c1ccccc1F	1%[59 µM]	4%	2%	x	18%	x
CN(Cc1ccccc1)C(=O)CSc1nc(-c2ccc(F)cc2)cc(C(F)(F)F)n1	25%[59 µM]	12%	27%	x	48%	x
